Hits are enriched below; roughly 3% of the tested compounds scored in any of these assays.
Nrf2 activator = activators of Nrf2 (ARE) signaling; hit rate 0.31% among 410,000; AREc32 ARE-luciferase reporter (MCF7-derived line), luminescence, 24 h; Potency, µM (doses to about 46.1 µM), most hits filed as activators; AID 624171; also: nearly all actives have a fitted effect of over 65% in size
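AREc32_Fluc, 1000 cells/well, OPTI-MEM + 5% FBS, o/n 37 deg C 5% CO2; 23 nL cpd by pin tool, 24 hr; Steady-Glo 30 min RT, luminescence.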
TrxR1 substrate = is turned over as a substrate by rat TrxR1. O89049. purified TrxR1 substrate turnover, NADPH consumption readout. Potency, µM (titrated, usually from 114 µM). hit rate 0.01% among 390,000; also: nearly all actives have a fitted effect of over 50% in size
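Rat TrxR1, dispensed at 90 nM, was prereduced with 400 uM NADPH (final) for 5 min at ~22 deg C, then incubated with compound 15 min before 400 uM selenite. A first-read NADPH fluorescence drop versus no-compound background flagged substrates.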
GALK inhibitor = galactokinase (human) inhibition | hit rate 0.007% among 270,000 | Potency, µM (top dose mostly 57.5 µM), actives largely listed as inhibitors | AID 1868 | Purified GALK, Kinase-Glo residual ATP luminescence | P51570
Target sequence (P51570 whole entry, looked up): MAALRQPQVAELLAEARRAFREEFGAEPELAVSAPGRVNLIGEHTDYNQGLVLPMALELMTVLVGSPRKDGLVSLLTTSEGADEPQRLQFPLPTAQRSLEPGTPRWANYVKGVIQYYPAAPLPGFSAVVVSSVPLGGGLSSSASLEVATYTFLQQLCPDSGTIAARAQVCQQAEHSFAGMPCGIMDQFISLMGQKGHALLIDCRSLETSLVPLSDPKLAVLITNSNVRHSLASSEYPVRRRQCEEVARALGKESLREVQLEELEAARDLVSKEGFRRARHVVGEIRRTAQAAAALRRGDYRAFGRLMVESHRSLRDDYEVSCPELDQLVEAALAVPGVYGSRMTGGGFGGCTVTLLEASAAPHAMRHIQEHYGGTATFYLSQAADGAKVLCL
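Galactose (100 uM) and ATP (35 uM) were turned over by 5 nM GALK for 1 h at RT. Kinase-Glo Plus then converted the remaining ATP into a luminescent signal.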
TrxR1 inh = inhibitors of rat thioredoxin reductase 1; recombinant rTrxR1, NADPH fluorescence consumption, selenite substrate; Potency, µM (top dose mostly 114 µM), hits mostly inhibitors; hit rate 1% among 390,000; also: nearly all actives have a fitted effect of over 65% in size
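Rat TrxR1 (90 nM in the dispensed reagent) was pre-reduced with 400 uM NADPH for 5 min at room temperature, then incubated with compound for 15 min. After 400 uM selenite was added, NADPH fluorescence (Ex 340/Em 450 nm) was followed for 8 min.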
Nrf2 block = blocks Nrf2 signaling; A549 ARE-Fluc reporter, luciferase luminescence, 18-24 h; Potency, µM (top dose mostly 46 µM), actives largely listed as inhibitors; hit rate 2.1% among 360,000; also: nearly all actives have a fitted effect of over 60% in size
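Two sequential reads on A549 ARE_Fluc cells exposed to compound for 18-24 h: a CellTiter-Fluor fluorescence read for viability, then a luciferase luminescence read for Nrf2/ARE activity.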
A549 viability = counter-screen for Nrf2 inhibitors: cytotoxicity in A549 cells; A549 ARE-Fluc cells, CellTiter-Fluor viability, 18-24 h; Potency, µM (highest dose often 46 µM), actives largely listed as inhibitors; hit rate 0.16% among 390,000; AID 504648
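A549 ARE-Fluc cells in 5% FBS OPTI-MEM, 5000 cells/well, rested 2 h then exposed to compounds in concentration-response for 18-24 h at 37 °C. Viability by CellTiter-Fluor fluorescence (Ex 405/Em 525) after 30 min; luciferase luminescence (BugLite, 15 min, RT) read afterwards.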
Each line names hits and unclear results; the compound was inactive in the other large screens. Calls follow the shape of the dose curve; as a rule, active = well fitted curve in the direction sought with a large enough effect; inconclusive = small, poorly fitted or top-dose-only effect, or another doubt; inactive = no such curve, though single readings can be large; an effect the other way counts as inactive or inconclusive.

Clc1cccc(OCc2nc(-c3ccncc3)n[nH]2)c1	Nrf2 block 21µM
Cc1ccc(-c2ccc(/C=N\NC(=O)c3cc4c(ccc5ccccc54)o3)o2)cc1[N+](=O)[O-]	Nrf2 block 23µM, A549 viability inconclusive
O=C1N[C@@H](Cc2ccccc2)COC(=O)[C@H](Cc2ccc(F)cc2)CC/C=C/C[C@@H]1CC(=O)N(CCO)Cc1ccccc1	none (no result: GALK inhibitor)
N#Cc1nc(-c2ccco2)oc1N1CCN(c2ccccc2)CC1	Nrf2 block inconclusive
CCCCc1c(C)nc2c(-c3ccc(Cl)cc3)c(C)[nH]n2c1=O	Nrf2 block 5.8µM (no result: GALK inhibitor)
CC1CCCC(C)N1C(=O)COC(=O)/C=C/c1ccc(Br)o1 (stereo not given)	TrxR1 inh 35.5µM (no result: GALK inhibitor)
O=C(CSc1nc(-c2ccc(F)cc2)[nH]c1-c1ccc(F)cc1)Nc1ccc2c(c1)OCO2	Nrf2 block 16.4µM, A549 viability inconclusive (no result: GALK inhibitor)
COc1ccc(Cn2c(-c3ccc(OC)cc3)nc3ccccc32)cc1	none
CCOc1ccc(/C=C2\SC(=S)NC2=O)cc1OC	none
COc1ccc(-c2nc3c(c(=O)[nH]c(=O)n3Cc3ccccc3)n2Cc2ccccc2)cc1	Nrf2 block 15µM
c1ccc(Cc2nnc(N3CCCCC3)c3ccccc23)cc1	Nrf2 block 18µM, A549 viability inconclusive
Cc1nc2ccccc2c2oc(C(=O)NCCCN3CCCC(C)C3)cc12 (stereo not given)	Nrf2 block inconclusive, A549 viability 21µM
CC1CCCC(NC(=O)CSC2CCCCC2)C1C (stereo not given)	none
O=C(/C=C/c1ccc(Br)o1)OCc1ccccc1	TrxR1 inh inconclusive
NC(=O)c1c(NC(=O)CN2CCN(S(=O)(=O)c3ccccc3)CC2)sc2c1CCC2	Nrf2 block 18µM, A549 viability inconclusive (no result: GALK inhibitor)
COc1cc2c(cc1OC)CN(C(=O)CCCOc1ccc(Cl)cc1Cl)CC2	Nrf2 block 18µM
O=C(CC(Nc1cccc(Cl)c1Cl)C(=O)OCC(=O)c1cccs1)c1ccccc1 (stereo not given)	TrxR1 inh inconclusive
Cc1ccc(-c2cc(-c3ccc4c(c3)OCO4)c(C#N)c(N)n2)o1	A549 viability inconclusive
Oc1ccc(-c2cnc3ccccc3n2)cc1	Nrf2 block inconclusive (no result: GALK inhibitor)
O=C1N[C@@H](Cc2ccccc2)COC(=O)[C@H](Cc2ccc(F)cc2)CC/C=C/C[C@H]1CC(=O)N(CCO)Cc1ccccc1	Nrf2 block 23µM (no result: GALK inhibitor)
Cc1ccc(S(=O)(=O)/N=C2\C=C(Nc3cccc(C(=O)O)c3)C(=O)c3ccccc32)cc1	none
O=C(/C=C/Nc1ccc(F)c(F)c1)c1cccs1	Nrf2 activator 8.9µM, Nrf2 block inconclusive
CCn1c2ccccc2c2cc(CN3CCN(Cc4ccc(Br)cc4)CC3)ccc21	none (no result: GALK inhibitor)
O=Cc1cccn1-c1ccc(O)cc1	none
CCc1ccc(NC(=O)N(Cc2c[nH]c3ccccc23)C2CCCCCC2)cc1	Nrf2 block inconclusive (no result: GALK inhibitor)
CC(C)c1nnc(NC(=O)C2CCN(C(=O)C(C)(C)C)CC2)s1	none (no result: Nrf2 activator, GALK inhibitor)
O=[N+]([O-])c1cccc(-c2nc(-c3ccccc3)no2)c1	Nrf2 activator 4µM, Nrf2 block inconclusive
COc1ccc(C(=O)Cn2nnc(-c3ccccc3NC(=O)c3ccco3)n2)cc1	Nrf2 block 18µM, A549 viability inconclusive
CC1CCCC(NC(=O)COC(=O)/C=C/c2ccco2)C1C (stereo not given)	Nrf2 activator inconclusive, TrxR1 inh 22.4µM (no result: GALK inhibitor)
O=C(NC1CCCCC1)N1CCN(c2ccc(Cl)cc2)CC1	Nrf2 block inconclusive
Cc1ccc(NC(=O)c2cc(CC(C)C)nc3ccccc23)cc1	Nrf2 block 5.8µM
Cc1ccc(S(=O)(=O)CC(=O)N2CCN(c3ccc([N+](=O)[O-])cc3)CC2)cc1	Nrf2 block inconclusive (no result: GALK inhibitor)
Cc1ccc(-c2csc3ncnc(Oc4ccc5c(C)cc(=O)oc5c4)c23)cc1	none
CC(C)Cn1c([N+](=O)[O-])nc2c1c(=O)[nH]c(=O)n2C	Nrf2 activator inconclusive, A549 viability inconclusive (no result: GALK inhibitor)
COc1ccc2c(C=O)c[nH]c2c1	none
COc1ccc(C(=O)Nc2ccc(-c3cc4ccccc4oc3=O)c(C)c2)cc1OC	Nrf2 block 13µM (no result: GALK inhibitor)
O=C1C(Nc2ccccc2)=C/C(=N/S(=O)(=O)c2cccs2)c2ccccc21	Nrf2 block 8.2µM, A549 viability 14.6µM
COc1ccc(-c2nc3c(c(=O)[nH]c(=O)n3Cc3ccccc3)n2C)cc1	none
COc1cccc(-c2nc(CS(=O)(=O)CC(=O)N3CCN(c4ccccc4)CC3)c(C)o2)c1	Nrf2 block inconclusive (no result: GALK inhibitor)
O=S(=O)(c1ccccc1)c1nc(-c2ccc(F)cc2)oc1N1CCCCCC1	Nrf2 block 26µM (no result: GALK inhibitor)
COc1cc(/C=C2\C=Cc3ccccc32)cc(OC)c1OC	none (no result: Nrf2 activator, GALK inhibitor, Nrf2 block, A549 viability)
COc1cc(NC(=O)COc2cccc3c2OC(C)(C)C3)cc(OC)c1OC	Nrf2 block 10µM (no result: GALK inhibitor)
CCOC(=O)c1cc(C)sc1NC(=O)CN1CCN(C(=O)c2ccco2)CC1	none
Cc1cc2c(cc1S(=O)(=O)N1CCc3ccccc31)NC(=O)CO2	Nrf2 block 23µM, A549 viability inconclusive
Cn1nnnc1Sc1ncnc2scc(-c3ccc(C#N)cc3)c12	TrxR1 inh inconclusive, Nrf2 block 16µM, A549 viability inconclusive (no result: GALK inhibitor)
COc1ccc(CNC(=O)Cn2c(=O)nc(-c3ccccc3)c3ccccc32)cc1OC	none (no result: GALK inhibitor, Nrf2 block)
COc1cc2nc(NC(=O)c3ccc(F)cc3Cl)sc(=O)c2cc1OC	Nrf2 block 6.5µM
N#Cc1nc(Nc2cccc3ccccc23)nc(NC2CCCC2)n1	Nrf2 block 18.4µM (no result: Nrf2 activator, TrxR1 substrate, GALK inhibitor, TrxR1 inh)
Cc1nn(Cc2ccc(F)cc2)c2sc(C(=O)Nc3ccc(N4CCOCC4)cc3N3CCOCC3)cc12	Nrf2 block 15µM
NC(=O)CC(NC(=O)c1ccccc1)c1ccc(N2CCN(c3ccc(F)cc3)CC2)c([N+](=O)[O-])c1 (stereo not given)	Nrf2 block 21µM (no result: GALK inhibitor)
CCOC(=O)N1CCN(C(=O)C(CC(C)C)NS(=O)(=O)c2ccc(C)cc2)CC1 (stereo not given)	none (no result: GALK inhibitor)
O=c1c(Sc2ccccc2)c(C(F)(F)F)[nH]n1-c1ccccc1	Nrf2 block 21µM, A549 viability inconclusive
COc1ccc(-c2nc3sc(CCNC(=O)C(=O)Nc4cc(F)ccc4F)c(C)n3n2)cc1	none (no result: GALK inhibitor, Nrf2 block)
Cc1[nH]c2ccccc2c(=O)c1C(=O)/C=C/c1ccccc1	Nrf2 activator inconclusive, TrxR1 inh inconclusive, Nrf2 block 18.4µM, A549 viability inconclusive
Cc1cc(C)n(-c2ccc(C(=O)Nc3cccnc3Cl)cc2)n1	Nrf2 block inconclusive

Compound activity deposited in PubChem by National Center for Advancing Translational Sciences (NCATS).
